Data reported in PubChem BioAssay AID623868 (Vanderbilt High Throughput Screening Facility, 2012).
Hit rate of the full screen: of about 2,100 compounds, about 760 (36%) were called active.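 The calls were made as follows: active = thallium-flux fluorescence traces judged by eye to show enhanced or reduced glutamate response, manual score 1 or -1, so both directions (some results past the limit were not filed as active); inactive = the rest, including fluorescent or raised-baseline compounds.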 A selection follows.

Test: non-GIRK thallium flux modulation in mGlu8 cells, confirmation, counter-screen for GIRK activator project, cell-based, HEK-293 rmGlu8, no GIRK (AID 623868);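 also: extra codes mark interference with 3 for fluorescent and 4 for baseline rise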
Settings: thallium flux fluorescence, at 10 µM, actives lie on both sides, codes: 1 enhancer, -1 blocker, 0 none, thallium stimulus containing EC20 glutamate

Row | Compound | manual score
1 | CCN(CC)S(=O)(=O)c1csc(C(=O)NCc2ccccc2)c1 | 0 (inactive)
2 | Cc1cc(C)c2c(c1)/C(=N/NC(=S)Nc1ccc(F)cc1)CCC2 | 0 (inactive)
3 | O=c1c2ccc(Cl)cc2[nH]c(=S)n1CCC1=CCCCC1 | 1 (active)
4 | N#C/C(=C/C=C/c1ccccc1)C(=O)Nc1ccccc1 | 0 (inactive)
5 | Cc1ccc2cccc(NC(=S)NC(=O)c3ccnn3C)c2n1 | 0 (inactive)
6 | CCOc1ccc(Nc2ncnc(N)n2)cc1 | 0 (inactive)
7 | COc1ccc(NC2=NC(=S)N(c3ccccc3C)C23CCCCC3)cc1 | 1 (active)
8 | COCCCN(C(=S)Nc1cccc(Cl)c1)C(C)c1ccncc1 (stereo not drawn) | 0 (inactive)
9 | O=C(c1ccco1)N1CCN(C(=O)c2cnn3c2NC(c2cccs2)CC3C(F)(F)F)CC1 (stereo not drawn) | 0 (inactive)
10 | CCC(=O)Nc1ccc2c(c1)ncn2-c1ccc(OC)cc1 | 0 (inactive)
11 | Cc1ccccc1-n1c(SCc2ccccn2)nc2n[nH]c(C)c2c1=N | 0 (inactive)
12 | O=S(=O)(c1ccc(Cl)c(F)c1)N1CCC(c2nc(-c3ccncc3)no2)CC1 | 0 (inactive)
13 | O=C(Nc1nc2ccccc2s1)c1cc(-c2ccccc2)nn1-c1ccccc1 | 0 (inactive)
14 | O=C(O)C1C2C=CC3(CN(C4CCCC4)C(=O)C13)O2 (stereo not drawn) | 0 (inactive)
15 | CCC1Oc2ccc(C)cc2N(CC(=O)N(Cc2ccc(C)o2)C2CCCC2)C1=O (stereo not drawn) | 0 (inactive)
16 | O=S(=O)(Nc1ccc(S(=O)(=O)Nc2cccc3ccccc23)cc1)c1ccccc1 | 0 (inactive)
17 | S=C(NN=C1CCCCCC1)Nc1ccc(Cl)cc1 | 1 (active)
18 | Clc1cccc(CSc2nnc(-c3ccccn3)n2Cc2ccco2)c1 | -0.5 (inactive)
19 | O=C(NC(=S)Nc1cc(C(F)(F)F)ccc1Cl)c1ccccc1 | 0 (inactive)
20 | Cc1onc(-c2ccccc2)c1C(=O)NNC(=S)NC(=O)c1ccc(Br)cc1 | 1 (active)
21 | O=C(CSc1ccc(-c2ccco2)nn1)c1ccccc1 | 0 (inactive)
22 | CCCCN(CCCC)S(=O)(=O)c1ccc(NC(=O)c2ccc([N+](=O)[O-])cc2Cl)cc1 | 0 (inactive)

Row | Compound | manual score
23 | CCC(C)c1ccc(NC(=S)Nc2ccc(OC)c(OC)c2)cc1 (stereo not drawn) | 0 (inactive)
24 | COc1cccc(CNc2nc3ccccc3n2CCN2CCCCC2)c1OC | 0 (inactive)
25 | CCN(CC)c1cnn(C/C(=N\OC)c2ccc(Cl)cc2)c(=O)c1Br | -1 (active)
26 | Fc1ccccc1NC(=S)NN(Cc1ccccc1)c1ccccc1 | 0 (inactive)
27 | C=CCOc1cccc(C2/C(=C(/O)c3ccc(C)cc3)C(=O)C(=O)N2CCN2CCOCC2)c1 (stereo not drawn) | 0 (inactive)
28 | O=C(NCCCn1ccnc1)Nc1ccc(Cl)c(Cl)c1 | 0 (inactive)
29 | COC(=O)c1c(NC(=S)Nc2ccc(F)cc2[N+](=O)[O-])sc2c1CCCCC2 | 1 (active)
30 | Cc1sc2nc(C3CC3)nc(SCC(=O)N3CC(=O)Nc4ccccc43)c2c1C | 1 (active)
31 | O=C1CC(c2ccco2)Sc2nc3ccccc3n21 (stereo not drawn) | 0 (inactive)
32 | CCN(c1ccccc1)S(=O)(=O)c1ccc(NC(=S)NC(=O)c2ccc(Br)o2)cc1 | 1 (active)
33 | O=C(Nc1cccc(S(=O)(=O)c2cccc(NC(=O)C3CC3)c2)c1)C1CC1 | 0.5 (inactive)
34 | COC(=O)C(C)Sc1nc2c(c(=O)n(C)c(=O)n2C)n1Cc1cccc(C)c1 (stereo not drawn) | 0 (inactive)
35 | Fc1ccc(NC(=S)N/N=C/c2ccc(F)c(F)c2)c(F)c1 | 1 (active)
36 | Cc1[nH]n(-c2ccc(Cl)cc2)c(=O)c1/C=N/c1nnc(-c2ccccc2)s1 | 1 (active)
37 | COC(=O)c1cc(NC(=O)c2ccoc2C)cc(C(=O)OC)c1 | 0 (inactive)
38 | COc1ccc(Nc2nc(-c3cccc([N+](=O)[O-])c3)nc3ccccc23)cc1 | 0 (inactive)
39 | Cc1cccc(C)c1NC(=S)NC(=O)c1ccccc1F | 1 (active)
40 | O=C(NC(=S)Nc1ccccn1)c1ccco1 | 1 (active)
41 | Nc1c(C(O)(C(F)(F)F)C(F)(F)F)ccc2ccccc12 | 0 (inactive)
42 | Cc1cccc(C)c1NC1=NC(=S)N(c2ccc(N(C)C)cc2)C1(C)C | 1 (active)
43 | Cc1cc(C)c2[nH]c(=S)cc(C)c2c1 | 1 (active)
44 | Cc1ccc(NC(=S)N/N=C/c2c(Cl)cccc2Cl)c(C)c1 | 1 (active)

Row | Compound | manual score
45 | O=C(CC(O)(C(F)(F)F)C(F)(F)F)Nc1ccc(Cl)c(Cl)c1 | 0 (inactive)
46 | CCOC(=O)c1cc(NC(=O)SCC(=O)O)c(C)nc1C | 0 (inactive)
47 | COCCNCCOc1ccccc1-c1ccccc1 | 0 (inactive)
48 | CC(C)CCn1c(SCC#N)nc2c(sc3ccccc32)c1=O | 0 (inactive)
49 | Cc1cccc(OCC(=O)Nc2ccccc2N2CCN(C(=O)C(C)C)CC2)c1C | -1 (active)
50 | COc1ccc(NC(=O)Nc2ccccc2OC)cc1 | 0 (inactive)
51 | Cc1ccc(C(=O)N/N=C(/CC(=O)c2cccs2)C(F)(F)F)cc1 | 1 (active)
52 | O=c1[nH]c(NCCO)nc2c1C1(CCCCC1)Cc1ccccc1-2 | 0 (inactive)
53 | S=c1[nH]c2cc(Cl)ccc2s1 | 1 (active)
54 | CCOC(=O)C1=C(C)NC2=C(C(=O)CC(c3ccc(OC)c(OC)c3)C2)C1c1ccc(C)o1 (stereo not drawn) | 0 (inactive)
55 | CCOc1ccc2nc(NC(=O)C(CC)Sc3nc(C)cc(=O)[nH]3)sc2c1 (stereo not drawn) | -1 (active)
56 | O=c1c2cc(Cl)ccc2[nH]c(=S)n1Cc1ccco1 | 1 (active)
57 | COc1ccc(C(=O)NC(=S)NNC(=O)CCc2ccccc2)cc1 | 1 (active)
58 | COc1ccc(-c2nnc(NC(=O)c3ccc(S(=O)(=O)N4CCc5ccccc5C4)cc3)o2)cc1 | 1 (active)
59 | COc1ccc(NC(=O)COC(=O)CC23CC4CC(CC(C4)C2)C3)c([N+](=O)[O-])c1 | 0 (inactive)
60 | Cc1ccc(OCC(=O)N/N=C\c2ccc(-c3cccc(C(=O)O)c3)o2)c(C)c1 | 0 (inactive)
61 | COc1ccc(/C=C/C(=O)c2cc(Br)ccc(=O)c2O)cc1 | 1 (active)
62 | CC1CN(S(=O)(=O)c2ccc(C(=O)Nc3nnc(-c4ccc5c(c4)CCCC5)o3)cc2)CC(C)O1 (stereo not drawn) | 1 (active)
63 | CCn1cc(C(=O)N2CC=C(c3ccccc3)CC2)c(=O)c2ccc(C)nc21 | -0.5 (inactive)
64 | CCc1nc(SCc2ccc(F)cc2)[nH]c(=O)c1C#N | 3 (inactive)
65 | COc1ccccc1C(=O)N1c2ccccc2Sc2ccccc21 | -1 (active)
66 | O=C(NCc1cccs1)c1cccnc1C(=O)O | 0 (inactive)

Row | Compound | manual score
67 | Cc1ccccc1NC(=S)NC(=O)c1cncc(Br)c1 | 1 (active)
68 | S=C1NC(c2ccccc2)=NCN1c1ccc(Cl)cc1 | 1 (active)
69 | Cc1ccc(C2C3=C(NCCN=C3c3ccccc3)C(=O)N2c2ccccc2)cc1 (stereo not drawn) | 0 (inactive)
70 | O=C(CCSCc1cccc(Cl)c1)NCCc1ccc(Cl)cc1 | 0 (inactive)
71 | CCc1nc(SCC(=O)Nc2nnc(CC)s2)c2c(C)c(C)sc2n1 | 1 (active)
72 | Cc1ncoc1C(=O)Nc1ccc(Oc2ccccc2)cc1 | 0 (inactive)
73 | Cc1cccc(N2CCN(C(=O)c3ccc(Cl)c(S(=O)(=O)N4CCc5ccccc5C4)c3)CC2)c1C | 0 (inactive)
74 | CCOc1ccc(C2=NNC(c3cccs3)=Nc3ccc(OC)cc32)cc1 | 0 (inactive)
75 | Cc1cccc(N2C(N)=NC(N)=NC23CCCCC3)c1 | 0 (inactive)
76 | CCn1c(SCC(=O)NC(=O)NCc2ccco2)nc2sc(C)c(C)c2c1=O | 1 (active)
77 | CCC(C(=O)OCC(=O)Nc1ccc(Cl)c(S(=O)(=O)N(C)C)c1)c1ccccc1 (stereo not drawn) | 0 (inactive)
78 | CCOC(=O)c1c(NC(=O)CSc2nnc(Cc3csc(N)n3)n2C)sc(C)c1C | -1 (active)
79 | CN(Cc1ccccc1)C(=S)NC(=O)c1ccc(-c2ccccc2)cc1 | 1 (active)
80 | CCOC(=O)C1=C(O)C(=O)N(c2ccc(S(N)(=O)=O)cc2)C1c1ccccc1 (stereo not drawn) | -1 (active)
81 | Cc1ccc(NC2=NC(=S)N(CC#N)C23CCCCC3)cc1 | 1 (active)
82 | CCCOC(=O)NC(CC)COC(=O)Nc1cccc(C)c1C (stereo not drawn) | 0 (inactive)
83 | S=c1[nH]nc(-c2ccccn2)n1/N=C/c1ccc(Br)s1 | 1 (active)
84 | O=S(=O)(Nc1ccc2nc(C(F)(F)F)[nH]c2c1)c1ccccc1 | 0 (inactive)
85 | O=c1c2ccccc2[nH]c(=S)n1CCN1CCN(Cc2ccccc2)CC1 | 1 (active)
86 | C/C(CC(O)c1ccc2ccccc2n1)=N/O (stereo not drawn) | 0 (inactive)
87 | CCOC(=O)c1cccc(NC(=O)CSc2nnc(-c3cccnc3)n2C)c1 | -1 (active)
88 | O=C(COc1ccc(Cl)cc1Cl)Nc1noc2ccccc12 | 0 (inactive)

Row | Compound | manual score
89 | COc1ccc2c(-c3ccccc3)cc(SCC(=O)N(C)C3CCS(=O)(=O)C3)nc2c1 (stereo not drawn) | 1 (active)
90 | O=C(CSCc1ccccc1)N=Nc1c(O)[nH]c2ccccc12 | 1 (active)
91 | Cc1ccc(CSc2ncnc3c2cnn3-c2ccc(C)cc2)cc1 | 1 (active)
92 | CC(=O)c1sc(NC(=O)c2cc(-c3ccccc3)nn2-c2ccccc2)nc1C | 0 (inactive)
93 | O=C(Nn1c(C2CCCCC2)nc2ccccc2c1=O)c1ccc([N+](=O)[O-])cc1Cl | 0 (inactive)
94 | Cc1ccc(C(=O)Nc2cnc3ccccn3c2=O)cc1 | 0 (inactive)
95 | Cc1ccc(C(=O)c2ccc(N3CCOCC3)c(F)c2)cc1 | 0 (inactive)
96 | O=C(NC(=S)Nc1nc2c(s1)CCCC2)c1ccc(C(=O)c2ccccc2)cc1 | 0 (inactive)
97 | O=C(CSc1nc2ccc(Cl)cc2[nH]1)Nc1ccc2c(c1)CCC2 | 0 (inactive)
98 | CCc1c(C)c(C#N)c2nc3ccccc3n2c1NCc1ccco1 | -1 (active)
99 | CCOC(=O)N1CCN(C(=O)CN(Cc2ccccc2)S(=O)(=O)c2ccc(OC)c(C)c2)CC1 | 0 (inactive)
100 | Cc1cccc(N=C2NC(=O)/C(=C/C=C/c3ccco3)S2)c1C | 1 (active)
101 | CC(C)COn1c(=S)[nH]c2ccccc2c1=O | 1 (active)
102 | C=CCCCCCCCCc1nc(=S)[nH][nH]1 | 1 (active)
103 | Cc1ccc2c(c1)NC(=O)CC(c1ccccc1)=N2 | 0 (inactive)
104 | O=C(Nc1ccc(CN2CCOCC2)cc1)c1cc2ccccn2n1 | 0 (inactive)
105 | COc1cc(C)ccc1OCCOc1cc(C)ccc1Cl | 0 (inactive)
106 | CCC1(C)CC(c2csc(N)n2)CCO1 (stereo not drawn) | 0 (inactive)
107 | CCOn1c(=O)c(-c2cccs2)[n+]([O-])c2ccccc21 | 3 (inactive)
108 | CC(C)C(=O)Nc1nnn(C)n1 | 0 (inactive)
